Laboratory results published in ChEMBL document CHEMBL3988442, “University of Dundee, Small-Polar-MMV Screening Library” (2021).
For some of these results: Measured potencies and affinities stand elsewhere.

Tests used:
Design in all cases: scale not given: direction of the effect not stated beside the values
[1] = target: Protein translocase subunit SecA (Escherichia coli (strain K12)) (UniProt P10408); assay: Assay to Identify E. coli SecA ATPase Inhibitors; assay type: functional; settings: 30 µM
[2] = target: T1, Ubiquitin-activating enzyme e1, putative (Leishmania donovani (strain BPK282A1)) (UniProt E9BSI1); assay: Leishmania donovani Ubiquitin Activating Enzyme (LdE1); assay type: functional; settings: 30 µM
T1 sequence (whole entry): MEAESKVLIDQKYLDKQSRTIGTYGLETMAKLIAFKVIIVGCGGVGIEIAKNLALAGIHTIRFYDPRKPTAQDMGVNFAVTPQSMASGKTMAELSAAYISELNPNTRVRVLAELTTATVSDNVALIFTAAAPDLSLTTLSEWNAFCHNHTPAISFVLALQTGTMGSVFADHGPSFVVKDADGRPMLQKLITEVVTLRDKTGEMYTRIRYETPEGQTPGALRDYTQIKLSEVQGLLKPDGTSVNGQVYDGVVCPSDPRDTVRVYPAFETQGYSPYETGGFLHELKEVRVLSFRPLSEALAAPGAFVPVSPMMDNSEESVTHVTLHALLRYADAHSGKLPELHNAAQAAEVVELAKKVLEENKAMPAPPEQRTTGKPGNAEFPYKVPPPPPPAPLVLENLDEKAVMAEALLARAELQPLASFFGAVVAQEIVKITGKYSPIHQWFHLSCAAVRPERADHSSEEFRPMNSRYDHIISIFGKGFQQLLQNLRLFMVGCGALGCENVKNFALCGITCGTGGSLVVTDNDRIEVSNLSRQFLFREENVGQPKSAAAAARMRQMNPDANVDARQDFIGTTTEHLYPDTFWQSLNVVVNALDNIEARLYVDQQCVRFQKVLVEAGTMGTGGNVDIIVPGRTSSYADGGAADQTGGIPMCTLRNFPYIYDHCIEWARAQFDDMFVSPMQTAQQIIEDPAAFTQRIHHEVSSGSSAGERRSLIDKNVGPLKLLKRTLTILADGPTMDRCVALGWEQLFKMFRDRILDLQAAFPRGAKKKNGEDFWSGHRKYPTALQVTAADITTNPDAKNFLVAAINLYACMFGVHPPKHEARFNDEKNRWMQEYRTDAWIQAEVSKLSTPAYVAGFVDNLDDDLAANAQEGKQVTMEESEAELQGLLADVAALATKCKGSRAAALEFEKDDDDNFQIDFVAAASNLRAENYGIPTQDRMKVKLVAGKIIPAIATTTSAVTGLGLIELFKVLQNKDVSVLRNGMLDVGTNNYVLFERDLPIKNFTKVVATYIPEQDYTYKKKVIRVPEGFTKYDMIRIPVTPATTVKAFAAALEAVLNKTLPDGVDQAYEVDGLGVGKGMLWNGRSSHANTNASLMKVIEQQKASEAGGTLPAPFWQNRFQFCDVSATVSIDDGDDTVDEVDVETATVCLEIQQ

[3] = target: AMP-activated protein kinase, AMPK (Homo sapiens) (UniProt P54646+O43741+P54619+Q9UGJ0+Q9Y478+Q13131+Q9UGI9); assay: AMP-dependent Kinase enzyme assay. An in vitro enzyme assay that detects ADP turnover that is directly proportional to AMPK activity. This uses naive AMPK that is activated during the assay with MK-8722; assay type: functional; settings: 30 µM
[4] = target: Sialic acid-binding Ig-like lectin 9 (Homo sapiens) (UniProt Q9Y336); assay: Hs-Siglec9 ALPHAscreen SOP 20170721; settings: 10 µM
Trypanosoma cruzi = assay: Trypanosoma cruzi phosphomannomutase and mannose-1-phosphate guanylyltransferase assay; assay type: functional; settings: 10 µM
[5] = target: T2, Arginase-2, mitochondrial (Homo sapiens) (UniProt P78540); assay: in vitro enzyme assay to detect the production of urea directly proportional to the activity of Arginase II; assay type: functional; settings: 33.3 µM; note: in the data most compounds retested in dose-response had high values
T2 sequence (whole entry): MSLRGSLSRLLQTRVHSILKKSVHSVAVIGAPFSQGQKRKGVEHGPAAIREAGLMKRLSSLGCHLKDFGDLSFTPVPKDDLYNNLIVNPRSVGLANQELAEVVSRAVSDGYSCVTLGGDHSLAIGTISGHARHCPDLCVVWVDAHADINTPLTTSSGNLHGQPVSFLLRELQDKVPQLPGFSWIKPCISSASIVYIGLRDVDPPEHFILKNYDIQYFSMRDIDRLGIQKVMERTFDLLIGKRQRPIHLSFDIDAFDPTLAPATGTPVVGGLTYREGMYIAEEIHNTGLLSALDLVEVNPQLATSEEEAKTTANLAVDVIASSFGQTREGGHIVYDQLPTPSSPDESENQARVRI

[6] = target: T3, Proteasome subunit beta (Trypanosoma cruzi) (UniProt O96673); assay: Trypanosoma cruzi proteasome chymotrypsin-like activity (TcProtChymo) assay.; note: in the data most compounds retested in dose-response had high values; assay type: functional; settings: 9.37 µM
T3 sequence (whole entry): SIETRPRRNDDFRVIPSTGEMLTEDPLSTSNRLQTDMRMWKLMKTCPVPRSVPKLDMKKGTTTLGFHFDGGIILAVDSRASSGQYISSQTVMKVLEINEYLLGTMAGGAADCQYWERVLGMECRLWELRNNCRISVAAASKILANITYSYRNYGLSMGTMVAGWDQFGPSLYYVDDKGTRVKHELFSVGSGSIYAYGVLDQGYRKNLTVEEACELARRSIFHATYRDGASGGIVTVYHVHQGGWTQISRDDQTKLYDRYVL

Homo sapiens = species: Homo sapiens; assay: To identify inhibition of the IFN signalling (Jak-Stat) pathway via expression of an eGFP reporter gene under the control of an IFN-stimulated response element (ISRE) containing MxA promoter.; assay type: functional; settings: 30 µM
[7] = target: T4, Tyrosyl-tRNA synthetase, putative (Trypanosoma cruzi (strain CL Brener)) (UniProt Q4DSP6); assay: Trypanosoma cruzi tyrosyl tRNA synthetase (TcYRS) _High Tyrosine SOP; assay type: functional; settings: 30 µM; note: in the data most compounds retested in dose-response had high values
T4 sequence (whole entry): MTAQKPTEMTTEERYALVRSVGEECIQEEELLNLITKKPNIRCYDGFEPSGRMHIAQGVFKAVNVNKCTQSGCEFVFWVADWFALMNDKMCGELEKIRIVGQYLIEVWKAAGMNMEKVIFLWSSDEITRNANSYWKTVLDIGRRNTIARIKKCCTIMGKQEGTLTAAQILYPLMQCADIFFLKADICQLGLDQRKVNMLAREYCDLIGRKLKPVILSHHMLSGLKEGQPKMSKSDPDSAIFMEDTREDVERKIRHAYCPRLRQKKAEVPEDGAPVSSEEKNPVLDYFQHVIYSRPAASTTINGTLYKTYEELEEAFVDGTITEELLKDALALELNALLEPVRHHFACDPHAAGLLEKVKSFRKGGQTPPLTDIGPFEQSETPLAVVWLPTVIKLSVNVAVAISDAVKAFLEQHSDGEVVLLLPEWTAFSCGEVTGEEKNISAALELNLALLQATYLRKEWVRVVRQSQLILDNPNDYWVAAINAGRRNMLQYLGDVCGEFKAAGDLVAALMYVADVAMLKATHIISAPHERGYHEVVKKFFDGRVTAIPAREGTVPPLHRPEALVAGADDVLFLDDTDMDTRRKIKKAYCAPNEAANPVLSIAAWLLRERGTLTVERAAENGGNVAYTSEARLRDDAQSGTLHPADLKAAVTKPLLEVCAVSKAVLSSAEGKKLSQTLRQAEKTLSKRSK

[8] = target: T4, Tyrosyl-tRNA synthetase, putative (Trypanosoma cruzi (strain CL Brener)); assay: Trypanosoma cruzi tyrosyl tRNA synthetase (TcYRS) SOP; assay type: functional; settings: 30 µM
[9] = target: Chromo domain-containing protein 1 (Saccharomyces cerevisiae (strain ATCC 204508 / S288c) (Baker's yeast)) (UniProt P32657); assay: ScCHD-1 Enzyme Inhibition Assay; assay type: functional; settings: 30 µM; note: in the data most compounds retested in dose-response had high values
Sequence of Chromo domain-containing protein 1 (Saccharomyces cerevisiae (strain ATCC 204508 / S288c) (Baker's yeast)) (P32657 whole entry, the tested form may be a part): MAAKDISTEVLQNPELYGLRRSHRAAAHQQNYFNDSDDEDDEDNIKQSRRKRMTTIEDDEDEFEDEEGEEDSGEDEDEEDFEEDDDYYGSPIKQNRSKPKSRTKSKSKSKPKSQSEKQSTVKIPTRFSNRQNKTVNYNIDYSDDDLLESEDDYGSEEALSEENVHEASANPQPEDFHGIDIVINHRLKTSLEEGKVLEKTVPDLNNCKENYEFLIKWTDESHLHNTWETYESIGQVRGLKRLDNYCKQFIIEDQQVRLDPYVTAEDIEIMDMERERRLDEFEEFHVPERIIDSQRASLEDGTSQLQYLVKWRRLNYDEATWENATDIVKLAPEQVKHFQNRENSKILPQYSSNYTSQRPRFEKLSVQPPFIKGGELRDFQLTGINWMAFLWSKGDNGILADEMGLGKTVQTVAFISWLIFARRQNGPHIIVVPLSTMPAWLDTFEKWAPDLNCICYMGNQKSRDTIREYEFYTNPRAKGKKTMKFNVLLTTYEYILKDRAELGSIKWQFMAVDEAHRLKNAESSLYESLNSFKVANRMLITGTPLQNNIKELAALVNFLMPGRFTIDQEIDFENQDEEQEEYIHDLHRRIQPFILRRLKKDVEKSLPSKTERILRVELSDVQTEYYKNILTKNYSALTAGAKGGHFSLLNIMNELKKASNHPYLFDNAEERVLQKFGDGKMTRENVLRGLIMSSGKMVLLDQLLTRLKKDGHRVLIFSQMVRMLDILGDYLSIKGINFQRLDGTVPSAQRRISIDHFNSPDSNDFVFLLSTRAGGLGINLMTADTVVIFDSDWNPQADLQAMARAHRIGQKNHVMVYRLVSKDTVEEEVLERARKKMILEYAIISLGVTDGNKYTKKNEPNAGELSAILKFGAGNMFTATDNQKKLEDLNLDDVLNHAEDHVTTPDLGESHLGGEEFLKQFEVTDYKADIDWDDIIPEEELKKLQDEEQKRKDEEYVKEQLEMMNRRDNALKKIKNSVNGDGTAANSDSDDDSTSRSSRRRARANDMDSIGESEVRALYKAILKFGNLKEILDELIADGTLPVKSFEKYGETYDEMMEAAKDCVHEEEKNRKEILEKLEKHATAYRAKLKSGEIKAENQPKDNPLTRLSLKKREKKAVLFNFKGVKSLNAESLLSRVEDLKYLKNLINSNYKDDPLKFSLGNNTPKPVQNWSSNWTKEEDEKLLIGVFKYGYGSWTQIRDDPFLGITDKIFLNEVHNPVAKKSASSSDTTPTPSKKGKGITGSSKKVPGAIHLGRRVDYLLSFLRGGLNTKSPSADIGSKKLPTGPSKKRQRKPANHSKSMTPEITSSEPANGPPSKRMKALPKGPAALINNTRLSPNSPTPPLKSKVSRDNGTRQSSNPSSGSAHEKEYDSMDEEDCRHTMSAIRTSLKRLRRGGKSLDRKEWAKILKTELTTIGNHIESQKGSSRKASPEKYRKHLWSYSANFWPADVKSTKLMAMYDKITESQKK

Sequence of Protein translocase subunit SecA (Escherichia coli (strain K12)) (P10408 whole entry): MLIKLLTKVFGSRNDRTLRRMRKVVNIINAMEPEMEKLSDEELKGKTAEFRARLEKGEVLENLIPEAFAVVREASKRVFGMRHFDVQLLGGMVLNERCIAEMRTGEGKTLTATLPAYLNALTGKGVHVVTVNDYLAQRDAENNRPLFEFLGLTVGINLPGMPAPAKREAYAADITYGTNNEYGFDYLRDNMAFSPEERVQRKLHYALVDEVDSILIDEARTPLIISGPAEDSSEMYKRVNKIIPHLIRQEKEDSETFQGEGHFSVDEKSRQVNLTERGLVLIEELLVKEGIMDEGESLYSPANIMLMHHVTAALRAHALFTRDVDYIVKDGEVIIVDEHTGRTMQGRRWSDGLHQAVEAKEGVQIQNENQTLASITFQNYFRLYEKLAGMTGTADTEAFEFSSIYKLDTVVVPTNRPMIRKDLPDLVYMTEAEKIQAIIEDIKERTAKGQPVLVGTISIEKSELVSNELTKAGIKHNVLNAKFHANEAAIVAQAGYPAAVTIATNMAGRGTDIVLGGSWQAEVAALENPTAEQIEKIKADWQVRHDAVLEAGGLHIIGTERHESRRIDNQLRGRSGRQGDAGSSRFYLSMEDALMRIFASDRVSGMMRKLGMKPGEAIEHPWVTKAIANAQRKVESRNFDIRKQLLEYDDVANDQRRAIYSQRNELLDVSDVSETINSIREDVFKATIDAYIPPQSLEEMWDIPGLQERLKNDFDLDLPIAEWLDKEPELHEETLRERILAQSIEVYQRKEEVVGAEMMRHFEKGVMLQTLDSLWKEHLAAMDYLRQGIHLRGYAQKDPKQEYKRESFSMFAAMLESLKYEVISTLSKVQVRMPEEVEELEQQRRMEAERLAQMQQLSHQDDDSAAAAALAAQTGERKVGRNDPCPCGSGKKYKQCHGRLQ
Sequence of Sialic acid-binding Ig-like lectin 9 (Homo sapiens) (Q9Y336 whole entry): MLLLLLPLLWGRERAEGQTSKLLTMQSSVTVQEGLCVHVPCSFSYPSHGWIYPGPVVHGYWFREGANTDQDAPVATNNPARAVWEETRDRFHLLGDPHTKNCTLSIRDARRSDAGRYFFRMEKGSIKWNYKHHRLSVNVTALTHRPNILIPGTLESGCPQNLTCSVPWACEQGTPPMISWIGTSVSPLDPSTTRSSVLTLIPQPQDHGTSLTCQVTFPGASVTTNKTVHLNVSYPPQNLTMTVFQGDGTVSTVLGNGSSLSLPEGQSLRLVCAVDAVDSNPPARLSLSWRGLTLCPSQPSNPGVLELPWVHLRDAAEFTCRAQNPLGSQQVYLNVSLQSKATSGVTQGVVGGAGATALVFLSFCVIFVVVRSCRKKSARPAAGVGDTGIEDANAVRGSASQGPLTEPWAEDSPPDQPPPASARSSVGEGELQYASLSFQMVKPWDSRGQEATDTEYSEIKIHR

| SMILES | Percent Effect [1] [%] | Percent Effect [2] [%] | Percent Effect [3] [%] | Percent Effect [4] [%] | Percent Effect (Trypanosoma cruzi) [%] | Percent Effect [5] [%] | Percent Effect [6] [%] | Percent Effect (Homo sapiens) [%] | Percent Effect [7] [%] | Percent Effect [8] [%] | Percent Effect [9] [%] |
| --- | --- | --- | --- | --- | --- | --- | --- | --- | --- | --- | --- |
| CN1CC2(CCN(Cc3ccoc3)CC2)COc2ccccc2S1(=O)=O | -0.535 | 2.7 | -0.665 | 1.6 | -3.23 | 5.21 | 14.8 | 4.83 | 7.53 | 13.6 | -2.59 |
| CC(NC(=O)NCCn1ccnc1)c1ccc2c(c1)NC(=O)CO2 (stereo not drawn) | -4.14 | 10.1 | 1.48 | 0.18 | -7.65 | -1.52 | -0.409 | 17.8 | 0.493 | 13.9 | -1.54 |
| O=C(c1ccc(Br)o1)N1CCN(Cc2ccc(OC(F)(F)F)cc2)CC1 | -1.82 | 5.48 | 27.2 | -16.1 | -1.96 | -0.455 | 8.87 | 37.2 | 2.15 | 7.5 | -3.29 |
| Cc1ccc(-c2cn[nH]c2C2CCCN(c3nccc(N)n3)C2)cc1 (stereo not drawn) | -2.69 | 20.8 | 46.7 | 15.4 | 5.15 | -1.77 | 25.6 | 37.1 | 7.37 | 20.5 | 3.03 |
| COC(=O)CCC(=O)N1CCc2[nH]nc(-c3ccc(F)c(F)c3)c2C1 | -3.6 | 0 | 8.72 | -7.28 | -3.81 | 1.24 | -3.35 | 9.05 | 2.15 | 8.64 | -0.244 |
| Cc1ncc(CNC(=O)c2nn(C)c3c2CS(=O)(=O)CC3)s1 | -3.9 | 9.33 | 3.53 | 5.84 | 3.73 | -6.16 | 13.3 | 4.95 | 9.52 | 12.8 | -9.87 |
| Cc1ccc(C(=O)NCCS(C)(=O)=O)c(=O)[nH]1 | -3.94 | 16.2 | -7.64 | -5.87 | 4.88 | 10.4 | 16.1 | 7.03 | 9.9 | 15.8 | -5.72 |
| CN(CC(=O)N1CCC(C(O)c2ccccc2)CC1)c1cnccn1 (stereo not drawn) | -0.515 | 10.8 | -0.406 | 9.65 | -0.279 | -2.77 | 8.62 | 13.4 | 5.94 | 23.2 | -7.9 |
